Results on 29 compounds are retold here after PubChem BioAssay (Tox21).

Experiment [1] can be described thus: qHTS assay to identify small molecule antagonists of the thyroid receptor (TR) signaling pathway (AID 743065). Also: series mostly up to about 70 µM; nearly all actives have a fitted effect of over 55% in size. Summed up: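 GH3.TRE-Luc rat pituitary cells (two TREs driving luciferase) were dosed with compound, then stimulated with 1 nM T3 (final) for 23.5 h at 37 C. ONE-Glo luminescence was the read-out, with CellTiter-Fluor fluorescence as the cytotoxicity counter-screen.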
(In qHTS, concentration-response curves come from the screen itself.)

Experiment [2] relates to thyroid hormone receptor (rat, GH3 cells). As to the kind of experiment: qHTS assay to identify small molecule agonists of the thyroid receptor (TR) signaling pathway (AID 743066; calls by dose curve).
Experiment [3] can be described thus: qHTS assay to identify small molecule antagonists of the estrogen receptor alpha (ER-alpha) signaling pathway using the BG1 cell line - cell viability counter screen (AID 743081).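 Also: compound given together with 17beta-estradiol as the ER stimulus; series mostly up to about 70 µM; nearly all actives have a fitted effect of over 45% in size.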
Experiment [4] can be described thus: qHTS assay to identify small molecule antagonists of the estrogen receptor alpha (ER-alpha) signaling pathway - cell viability counter screen (AID 743074; calls by dose curve;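 also: HEK293 cells carrying ER-alpha-UAS-bla reporter stimulated with 17beta-estradiol; nearly all actives have a fitted effect of over 45% in size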).
The target in another experiment is Aromatase (Homo sapiens) (UniProt P11511). As to the kind of experiment: qHTS assay to identify aromatase inhibitors (AID 743083). Also: series mostly up to about 70 µM; nearly all actives have a fitted effect of over 55% in size.
Experiment [5] addresses Estrogen receptor (Homo sapiens) (UniProt P03372). As to the kind of experiment: qHTS assay to identify small molecule antagonists of the estrogen receptor alpha (ER-alpha) signaling pathway (AID 743069; active = well fitted curve in the direction sought with a large enough effect in the signal ratio in the repeat runs, not every such curve was filed as active; the % refers to the signal ratio). The method, boiled down:
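Beta-lactamase FRET fluorescence is read after 2 hr at room temperature with LiveBLAzer B/G substrate. Before that, ER-alpha-bla HEK293 cells sit 4 hr after plating, then receive compound plus 17beta-estradiol and incubate 18 hr at 37C.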

Experiment [6] has the same target. As to the kind of experiment: qHTS assay to identify small molecule agonists of the estrogen receptor alpha (ER-alpha) signaling pathway (AID 743075; calls by dose curve;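 also: HEK293 GripTite cells with ER-alpha and UAS-driven beta-lactamase reporter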).
Experiment [7] shares this target. Description: qHTS assay to identify small molecule agonists of the estrogen receptor alpha (ER-alpha) signaling pathway using the BG1 cell line (AID 743079). Also: nearly all actives have a fitted effect of over 20% in size. Also: potency is read from the fitted curve at half-maximal effect.
The nature of experiment [8]: qHTS assay to identify small molecule antagonists of the estrogen receptor alpha (ER-alpha) signaling pathway using the BG1 cell line (AID 743080; calls by dose curve;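 also: BG1 cells stimulated with 17beta-estradiol alongside compound; series mostly up to about 70 µM; nearly all actives have a fitted effect of over 25% in size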). The method, boiled down: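 BG1Luc4E2, endogenous ER-alpha, 4xERE-luc; 5 d charcoal-stripped FBS, phenol red free; 24 h plating; cpd + 17beta-estradiol 21.5 h, 37 C/5% CO2; CellTiter-Fluor viability 30 min, then ONE-Glo luciferase 30 min RT.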

Each structure is given as a SMILES string. Results filed as inconclusive are left out. Values without a mark were called inactive. Calls of active or inactive are those of the source. Unless noted, calls follow the shape of the dose curve; as a rule, active = well fitted curve in the direction sought with a large enough effect in the repeat runs; inconclusive = weak or mixed curves; inactive = no such curve, though single readings can be large; an effect the other way counts as inactive or inconclusive.

Chain of Aromatase (Homo sapiens) (P11511 whole entry, looked up): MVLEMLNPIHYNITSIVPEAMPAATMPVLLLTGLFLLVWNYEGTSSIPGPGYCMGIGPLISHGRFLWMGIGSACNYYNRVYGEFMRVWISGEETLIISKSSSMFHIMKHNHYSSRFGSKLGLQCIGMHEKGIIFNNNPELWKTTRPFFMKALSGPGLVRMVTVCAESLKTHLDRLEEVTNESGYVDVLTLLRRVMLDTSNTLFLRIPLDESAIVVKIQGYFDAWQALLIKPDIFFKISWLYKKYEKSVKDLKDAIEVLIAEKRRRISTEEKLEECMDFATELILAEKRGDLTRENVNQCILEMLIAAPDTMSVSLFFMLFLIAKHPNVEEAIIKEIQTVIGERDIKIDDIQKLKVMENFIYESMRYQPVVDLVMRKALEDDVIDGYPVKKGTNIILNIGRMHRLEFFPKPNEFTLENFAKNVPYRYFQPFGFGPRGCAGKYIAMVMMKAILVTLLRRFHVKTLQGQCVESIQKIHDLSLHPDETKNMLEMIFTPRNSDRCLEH
Chain of Estrogen receptor (Homo sapiens) (P03372 whole entry, looked up): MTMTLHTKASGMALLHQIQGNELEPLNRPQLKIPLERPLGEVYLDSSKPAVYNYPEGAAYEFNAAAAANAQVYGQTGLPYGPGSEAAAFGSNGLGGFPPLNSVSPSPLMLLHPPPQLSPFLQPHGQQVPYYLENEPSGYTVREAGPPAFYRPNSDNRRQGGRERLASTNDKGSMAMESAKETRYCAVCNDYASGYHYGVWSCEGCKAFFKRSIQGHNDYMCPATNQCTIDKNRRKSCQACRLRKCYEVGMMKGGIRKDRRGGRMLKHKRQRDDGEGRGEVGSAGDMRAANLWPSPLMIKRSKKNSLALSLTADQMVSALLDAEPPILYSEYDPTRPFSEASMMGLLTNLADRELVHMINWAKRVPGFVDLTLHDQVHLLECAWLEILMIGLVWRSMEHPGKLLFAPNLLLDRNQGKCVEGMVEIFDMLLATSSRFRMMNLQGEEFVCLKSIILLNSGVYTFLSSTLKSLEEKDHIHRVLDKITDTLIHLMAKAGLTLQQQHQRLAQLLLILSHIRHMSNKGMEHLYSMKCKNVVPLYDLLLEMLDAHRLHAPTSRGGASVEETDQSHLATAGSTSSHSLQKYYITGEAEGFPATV

With `Brc1ccc(-c2ccccc2)cc1`, in experiment [1], the Potency entry is “inactive”. Further, the call in experiment [2] and in experiment [3] was inactive.
Turning to `COc1ccc2c(c1OC)C(=O)O[C@@H]2[C@H]1c2c(cc3c(c2OC)OCO3)CCN1C`, the result in [4] was inactive.
As for `CC(C)NCC(O)COc1cccc2[nH]ccc12` (stereo unspecified), the Potency entry (in [1]; with Aromatase (Homo sapiens)) was “inactive” throughout. For the same compound, the outcome in experiment [2], in experiment [4] and in experiment [3] was inactive.
As for `CC(C)=CCOC(=O)c1ccccc1`, the Potency result in experiment [1] was “inactive”. Further, the outcome in experiment [2], in experiment [4] and in experiment [3] was inactive.
With `CC1COc2ccccc2N1` (stereo unspecified), the Potency entry (in experiment [1]; with Aromatase (Homo sapiens)) was “inactive” throughout. Further, the result in [2], in [4] and in [3] was inactive.
Regarding `O=Cc1ccc(Cl)c(Cl)c1`, the Potency entry (in experiment [1]; with Aromatase (Homo sapiens)) was “inactive” each time. Besides, the call in experiment [2], in experiment [4] and in experiment [3] was inactive.
As to `C=C(C)C(=O)OCCN(CC)CC`, the Potency entry (in experiment [1]; with Aromatase (Homo sapiens)) was “inactive” throughout. In addition, the compound was classed as inactive in [2], in experiment [4] and in experiment [3].
With `CC(N)C(=O)OC(C)(C)Cc1ccc(Cl)cc1` (stereo unspecified), the call in experiment [2], in experiment [5], in experiment [4], in experiment [6] and in experiment [3] was inactive. The Potency result (in experiment [7]; with Aromatase (Homo sapiens)) was “inactive” throughout.
Consider `CCN(CC)CC(=O)Nc1c(C)cccc1C`, for which the Potency entry in experiment [1] is “inactive”. Also, the outcome in [2], in experiment [4] and in experiment [3] was inactive.
For the compound `CC1=C(C(=O)O)N2C(=O)[C@@H](NC(=O)[C@H](N)c3ccc(O)cc3)[C@H]2SC1`, the call in experiment [4] and in experiment [3] was inactive. The Potency entry with Aromatase (Homo sapiens) is “inactive”.
For `CCO[Si](CCCS)(OCC)OCC`, the Potency result (in [1]; with Aromatase (Homo sapiens)) was “inactive” throughout. Further, the result in experiment [2], in [4] and in [3] was inactive.
Regarding `N#Cc1ccc(C(=O)O)cc1`, the Potency entry (in experiment [1]; with Aromatase (Homo sapiens)) was “inactive” throughout. For the same compound, the call in [2], in experiment [4] and in [3] was inactive.
As to `COC(=O)c1ccccc1C(=O)c1ccc(OCCN2CCCCC2)cc1`, the compound was called inactive in experiment [2], in experiment [5], in [4], in [6] and in [3]. Also, the Potency result (in experiment [7]; in experiment [8]; with Aromatase (Homo sapiens)) was “inactive” in each case.
Turning to `CCCC/C=C\CCCCCCCCCC=O`, the Potency result (in experiment [1]; with Aromatase (Homo sapiens)) was “inactive” in each case. Further, the compound was called inactive in experiment [2], in [4] and in [3].
In the case of `N[C@@H](CCC(=O)N[C@@H](CS)C(=O)NCC(=O)O)C(=O)O`, the compound was classed as inactive in [4] and in [3]. In addition, the Potency entry in the experiment with Aromatase (Homo sapiens) is “inactive”.
Turning to `CC(C)CCCCOC(=O)c1ccccc1C(=O)OCCCCC(C)C`, the Potency result (in experiment [1]; with Aromatase (Homo sapiens)) was “inactive” each time. The compound was called inactive in experiment [2], in experiment [4] and in experiment [3].
Turning to `O=C(O)c1cc(Br)c(O)c(Br)c1`, the Potency result (in experiment [1]; in the experiment with Aromatase (Homo sapiens)) was “inactive” each time. In addition, the compound was classed as inactive in [2], in [4] and in experiment [3].
As for `C=CC(OCC)OCC`, the Potency result (in experiment [1]; with Aromatase (Homo sapiens)) was “inactive” in each case. Moreover, the result in experiment [2], in experiment [4] and in experiment [3] was inactive.
As to `CC(C)CC(C)CC(C)CC(C)COC(=O)c1ccccc1C(=O)OCC(C)CC(C)CC(C)CC(C)C` (stereo unspecified), the Potency result (in experiment [1]; with Aromatase (Homo sapiens)) was “inactive” in each case. For the same compound, the outcome in experiment [2], in [4] and in [3] was inactive.
Take `C[C@@H]1O[C@@H](O[C@@H]2[C@@H](O)[C@H](OCCc3ccc(O)c(O)c3)O[C@H](CO[C@@H]3O[C@H](CO)[C@@H](O)[C@H](O)[C@H]3O)[C@H]2OC(=O)/C=C/c2ccc(O)c(O)c2)[C@H](O)[C@H](O)[C@H]1O`: the Potency result (in experiment [1]; with Aromatase (Homo sapiens)) was “inactive” in each case. Further, the compound was called inactive in experiment [2] and in experiment [4].
As to `COc1cc(N)ccc1C`, in experiment [1], the Potency result is “inactive”. Further, the call in experiment [2], in experiment [4] and in experiment [3] was inactive.
Take `CCCCNC1CC(C)(C)NC(C)(C)C1`: the compound was called inactive in [2], in experiment [5], in [4] and in experiment [6]. For the same compound, the Potency entry (in experiment [7]; in experiment [8]; with Aromatase (Homo sapiens)) was “inactive” in each case.
For the compound `C[C@H](CCC(=O)O)[C@H]1CC[C@H]2[C@@H]3C(=O)C[C@@H]4CC(=O)CC[C@]4(C)[C@H]3CC(=O)[C@]12C`, the result in [2], in experiment [5], in [4], in experiment [6] and in [3] was inactive. Moreover, the Potency result (in [7]; in [8]; with Aromatase (Homo sapiens)) was “inactive” throughout.
`CC(CN)CC(C)(C)CCN` (stereo unspecified): the Potency entry (in experiment [1]; in the experiment with Aromatase (Homo sapiens)) was “inactive” in each case. For the same compound, the compound was called inactive in experiment [2], in [4] and in experiment [3].
Regarding `CCCCOC(=O)c1ccccc1`, the compound was called inactive in experiment [5], in experiment [4], in experiment [6] and in experiment [3]. Besides, the Potency in experiment [7] is 34.4 µM (active). In addition, the Potency entry in the experiment with Aromatase (Homo sapiens) is “inactive”.
Regarding `COc1ccc(Br)c(C)c1`, the Potency result (in [1]; with Aromatase (Homo sapiens)) was “inactive” in each case. Besides, the outcome in [2], in experiment [4] and in experiment [3] was inactive.
For the compound `Cc1ccccc1OCC(O)CO` (stereo unspecified), the Potency entry (in [1]; with Aromatase (Homo sapiens)) was “inactive” in each case. Further, the compound was called inactive in experiment [2] and in experiment [3].
For the compound `CCCCCCCCCCCCCC`, the compound was classed as inactive in experiment [4] and in [3]. In addition, the Potency entry with Aromatase (Homo sapiens) is “inactive”.
On to `CC(C)CC(=O)O`, for which the compound was called inactive in [5], in experiment [4], in experiment [6] and in [3]. In addition, the Potency result (in [7]; in [8]; in the experiment with Aromatase (Homo sapiens)) was “inactive” each time.
